The whole screen tested about 5,500 compounds, of which about 2,000 (36%) were called active. About 18% were inconclusive and are not listed. This is one part of the list. Unmarked numbers belong to inactive results. No stated cut-off is given here; in the data, active means normalized growth mostly below about 0.91 (no sharp cut-off); inconclusive means no clear call, values can overlap the other calls; inactive means mostly above about 0.92.
Assay: chemical genetic growth profiling, strain panel (AID 1159580);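 further: tested at 20 µM; growth read once vehicle control cultures reached saturation at 30 °C; 1 = growth at the plate median or of vehicle wells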
Conditions: growth OD
[1] = S. cerevisiae deletion strains, locus YDR150W, strain NUM1, stronger effect = lower value
[2] = S. cerevisiae deletion strains, locus YPL055C, strain LGE1, stronger effect = lower value
[3] = S. cerevisiae deletion strains, locus YDL101C, strain DUN1, stronger effect = lower value
[4] = S. cerevisiae deletion strains, locus YHR030C, strain SLT2, stronger effect = lower value

CC(=O)Oc1cc(C(C)C)c(OCCN(C)C)cc1C
normalized growth (S. cerevisiae deletion strains, locus YAL040C, strain CLN3, stronger effect = lower value): 1.01
normalized growth (S. cerevisiae deletion strains, locus YCL061C, strain MRC1 (second series), stronger effect = lower value): 1.01
normalized growth [1]: 1
normalized growth (S. cerevisiae deletion strains, locus YDR363W, strain ESC2, stronger effect = lower value): 1.01
normalized growth (S. cerevisiae deletion strains, locus YER002W, strain NOP16, stronger effect = lower value): 1.03
normalized growth (S. cerevisiae deletion strains, locus YNL175C, strain NOP13, stronger effect = lower value): 1.01
normalized growth (S. cerevisiae deletion strains, locus YNL197C, strain WHI3, stronger effect = lower value): 1.01
normalized growth (S. cerevisiae deletion strains, locus YNL224C, strain SQS1, stronger effect = lower value): 1
normalized growth (S. cerevisiae deletion strains, locus YOR083W, strain WHI5 (second series), stronger effect = lower value): 1.01
normalized growth [2]: 1.01

CCCCCn1c(Sc2ncc([N+](=O)[O-])s2)n[nH]c1=O
normalized growth (S. cerevisiae deletion strains, locus YAL013W, strain DEP1, stronger effect = lower value): 0.592 (active)
normalized growth (S. cerevisiae deletion strains, locus YBR229C, strain ROT2, stronger effect = lower value): 0.463 (active)
normalized growth (S. cerevisiae deletion strains, locus YCL061C, strain MRC1, stronger effect = lower value): 0.67 (active)
normalized growth [3]: 0.559 (active)
normalized growth (S. cerevisiae deletion strains, locus YDL134C, strain PPH21, stronger effect = lower value): 0.099 (active)
normalized growth [1]: 0.615 (active)
normalized growth (S. cerevisiae deletion strains, locus YEL061C, strain CIN8, stronger effect = lower value): 0.0768 (active)
normalized growth (S. cerevisiae deletion strains, locus YGR078C, strain PAC10, stronger effect = lower value): 0.499 (active)
normalized growth [4]: 0.0794 (active)
normalized growth (S. cerevisiae deletion strains, locus YHR087W, strain rtc3, stronger effect = lower value): 0.53 (active)
normalized growth (S. cerevisiae deletion strains, locus YJL187C, strain SWE1, stronger effect = lower value): 0.493 (active)
normalized growth (S. cerevisiae deletion strains, locus YJR043C, strain POL32, stronger effect = lower value): 0.695 (active)
normalized growth (S. cerevisiae deletion strains, locus YJR075W, strain HOC1, stronger effect = lower value): 0.471 (active)
normalized growth (S. cerevisiae deletion strains, locus YKL190W, strain CNB1, stronger effect = lower value): 0.0782 (active)
normalized growth (S. cerevisiae deletion strains, locus YLR039C, strain RIC1, stronger effect = lower value): 0.134 (active)
normalized growth (S. cerevisiae deletion strains, locus YLR058C, strain SHM2 (second series), stronger effect = lower value): 0.675 (active)
normalized growth (S. cerevisiae deletion strains, locus YLR085C, strain ARP6, stronger effect = lower value): 0.0989 (active)
normalized growth (S. cerevisiae deletion strains, locus YLR262C, strain YPT6, stronger effect = lower value): 0.123 (active)
normalized growth (S. cerevisiae deletion strains, locus YML094W, strain GIM5, stronger effect = lower value): 0.22 (active)
normalized growth (S. cerevisiae deletion strains, locus YMR219W, strain ESC1, stronger effect = lower value): 0.624 (active)
normalized growth (S. cerevisiae deletion strains, locus YMR263W, strain SAP30, stronger effect = lower value): 0.669 (active)
normalized growth (S. cerevisiae deletion strains, locus YNL153C, strain GIM3, stronger effect = lower value): 0.0882 (active)
normalized growth (S. cerevisiae deletion strains, locus YNL298W, strain CLA4 (second series), stronger effect = lower value): 0.0804 (active)
normalized growth (S. cerevisiae deletion strains, locus YNL322C, strain KRE1, stronger effect = lower value): 0.917 (active)
normalized growth (S. cerevisiae deletion strains, locus YNR030W, strain Alg12, stronger effect = lower value): 0.0933 (active)
normalized growth [2]: 0.292 (active)
normalized growth (S. cerevisiae deletion strains, locus YPL241C, strain CIN2, stronger effect = lower value): 0.1 (active)
normalized growth (S. cerevisiae deletion strains, locus YPR135W, strain CTF4, stronger effect = lower value): 0.186 (active)
normalized growth (S. cerevisiae strains, strain wild type, stronger effect = lower value): 0.0897 (active)

CCC(C)Cn1c(Sc2ncc([N+](=O)[O-])s2)n[nH]c1=O (stereo not given)
normalized growth (S. cerevisiae deletion strains, locus YAR019C, strain CDC15, stronger effect = lower value): 0.853 (active)
normalized growth (S. cerevisiae deletion strains, locus YBL105C, strain PKC1, stronger effect = lower value): 0.893 (active)
normalized growth (S. cerevisiae deletion strains, locus YBR135W, strain CKS1, stronger effect = lower value): 0.867 (active)
normalized growth (S. cerevisiae deletion strains, locus YBR136W, strain MEC1, stronger effect = lower value): 0.888 (active)
normalized growth (S. cerevisiae deletion strains, locus YBR160W, strain CDC28, stronger effect = lower value): 0.894 (active)
normalized growth (S. cerevisiae deletion strains, locus YDL017W, strain CDC7, stronger effect = lower value): 0.895 (active)
normalized growth (S. cerevisiae deletion strains, locus YDL028C, strain MPS1, stronger effect = lower value): 0.895
normalized growth [3]: 0.932
normalized growth (S. cerevisiae deletion strains, locus YDL108W, strain KIN28, stronger effect = lower value): 0.878 (active)
normalized growth (S. cerevisiae deletion strains, locus YDL132W, strain cdc53, stronger effect = lower value): 0.849 (active)
normalized growth (S. cerevisiae deletion strains, locus YDL214C, strain PRR2, stronger effect = lower value): 0.794
normalized growth (S. cerevisiae deletion strains, locus YDR052C, strain DBF4, stronger effect = lower value): 0.93
normalized growth (S. cerevisiae deletion strains, locus YDR054C, strain cdc34, stronger effect = lower value): 0.825 (active)
normalized growth (S. cerevisiae deletion strains, locus YDR226W, strain ADK1, stronger effect = lower value): 0.884 (active)
normalized growth (S. cerevisiae deletion strains, locus YDR477W, strain SNF1, stronger effect = lower value): 0.711
normalized growth (S. cerevisiae deletion strains, locus YER123W, strain YCK3, stronger effect = lower value): 0.649
normalized growth (S. cerevisiae deletion strains, locus YER133W, strain GLC7, stronger effect = lower value): 0.69 (active)
normalized growth (S. cerevisiae deletion strains, locus YFL009W, strain cdc4, stronger effect = lower value): 0.844 (active)
normalized growth (S. cerevisiae deletion strains, locus YFL029C, strain CAK1, stronger effect = lower value): 0.848 (active)
normalized growth (S. cerevisiae deletion strains, locus YFR003C, strain YPI1, stronger effect = lower value): 0.901 (active)
normalized growth (S. cerevisiae deletion strains, locus YFR019W, strain FAB1, stronger effect = lower value): 0.838
normalized growth (S. cerevisiae deletion strains, locus YFR028C, strain CDC14, stronger effect = lower value): 0.888 (active)
normalized growth (S. cerevisiae deletion strains, locus YGR040W, strain KSS1, stronger effect = lower value): 0.751
normalized growth (S. cerevisiae deletion strains, locus YGR052W, strain FMP48, stronger effect = lower value): 0.776
normalized growth (S. cerevisiae deletion strains, locus YGR092W, strain DBF2, stronger effect = lower value): 0.469 (active)
normalized growth [4]: 0.772 (active)
normalized growth (S. cerevisiae deletion strains, locus YHR079C, strain IRE1, stronger effect = lower value): 0.657
normalized growth (S. cerevisiae deletion strains, locus YHR082C, strain KSP1, stronger effect = lower value): 0.926
normalized growth (S. cerevisiae deletion strains, locus YHR205W, strain SCH9, stronger effect = lower value): 0.806
normalized growth (S. cerevisiae deletion strains, locus YIL147C, strain SLN1, stronger effect = lower value): 0.896
normalized growth (S. cerevisiae deletion strains, locus YJL095W, strain BCK1, stronger effect = lower value): 0.651
normalized growth (S. cerevisiae deletion strains, locus YJL128C, strain PBS2, stronger effect = lower value): 0.938
normalized growth (S. cerevisiae deletion strains, locus YJL157C, strain FAR1, stronger effect = lower value): 0.763
normalized growth (S. cerevisiae deletion strains, locus YJR016C, strain ILV3, stronger effect = lower value): 0.877 (active)
normalized growth (S. cerevisiae deletion strains, locus YJR066W, strain TOR1 (second series), stronger effect = lower value): 0.492 (active)
normalized growth (S. cerevisiae deletion strains, locus YJR066W, strain TOR1, stronger effect = lower value): 0.778
normalized growth (S. cerevisiae deletion strains, locus YKL048C, strain ELM1, stronger effect = lower value): 0.963
normalized growth (S. cerevisiae deletion strains, locus YKL067W, strain YNK1, stronger effect = lower value): 0.792
normalized growth (S. cerevisiae deletion strains, locus YKL101W, strain HSL1, stronger effect = lower value): 0.838
normalized growth (S. cerevisiae deletion strains, locus YKL193C, strain SDS22, stronger effect = lower value): 0.849 (active)
normalized growth (S. cerevisiae deletion strains, locus YKL203C, strain TOR2, stronger effect = lower value): 0.795
normalized growth (S. cerevisiae deletion strains, locus YLR113W, strain HOG1, stronger effect = lower value): 0.598 (active)
normalized growth (S. cerevisiae deletion strains, locus YLR133W, strain CKI1, stronger effect = lower value): 0.805
normalized growth (S. cerevisiae deletion strains, locus YLR403W, strain SFP1, stronger effect = lower value): 0.56 (active)
normalized growth (S. cerevisiae deletion strains, locus YML070W, strain DAK1, stronger effect = lower value): 0.759
normalized growth (S. cerevisiae deletion strains, locus YMR001C, strain CDC5, stronger effect = lower value): 0.88 (active)
normalized growth (S. cerevisiae deletion strains, locus YMR205C, strain PFK2 (second series), stronger effect = lower value): 0.844
normalized growth (S. cerevisiae deletion strains, locus YMR277W, strain FCP1, stronger effect = lower value): 0.846 (active)
normalized growth (S. cerevisiae deletion strains, locus YNL006W, strain LST8, stronger effect = lower value): 0.894 (active)
normalized growth (S. cerevisiae deletion strains, locus YNL020C, strain ARK1, stronger effect = lower value): 0.826
normalized growth (S. cerevisiae deletion strains, locus YNL161W, strain CBK1, stronger effect = lower value): 0.875 (active)
normalized growth (S. cerevisiae deletion strains, locus YNL183C, strain NPR1, stronger effect = lower value): 0.652
normalized growth (S. cerevisiae deletion strains, locus YNL207W, strain RIO2, stronger effect = lower value): 0.867 (active)
normalized growth (S. cerevisiae deletion strains, locus YNL222W, strain SSU72, stronger effect = lower value): 0.865 (active)
normalized growth (S. cerevisiae deletion strains, locus YNL307C, strain MCK1 (second series), stronger effect = lower value): 0.714
normalized growth (S. cerevisiae deletion strains, locus YOL078W, strain AVO1, stronger effect = lower value): 0.856 (active)
normalized growth (S. cerevisiae deletion strains, locus YOL136C, strain PFK27, stronger effect = lower value): 0.766
normalized growth (S. cerevisiae deletion strains, locus YOR061W, strain CKA2, stronger effect = lower value): 0.85
normalized growth (S. cerevisiae deletion strains, locus YOR119C, strain RIO1, stronger effect = lower value): 0.735
normalized growth (S. cerevisiae deletion strains, locus YOR231W, strain MKK1, stronger effect = lower value): 0.722
normalized growth (S. cerevisiae deletion strains, locus YOR329C, strain SCD5, stronger effect = lower value): 0.908
normalized growth (S. cerevisiae deletion strains, locus YPL031C, strain PHO85, stronger effect = lower value): 0.674
normalized growth (S. cerevisiae deletion strains, locus YPL153C, strain RAD53, stronger effect = lower value): 0.657 (active)
normalized growth (S. cerevisiae deletion strains, locus YPL204W, strain HRR25, stronger effect = lower value): 0.683
normalized growth (S. cerevisiae deletion strains, locus YPL209C, strain IPL1, stronger effect = lower value): 0.891 (active)
normalized growth (S. cerevisiae deletion strains, locus YPL256C, strain CLN2, stronger effect = lower value): 0.695 (active)
normalized growth (S. cerevisiae deletion strains, locus YPR025C, strain CCL1, stronger effect = lower value): 0.888 (active)
normalized growth (S. cerevisiae deletion strains, locus YPR106W, strain ISR1, stronger effect = lower value): 0.943
normalized growth (S. cerevisiae deletion strains, locus YPR111W, strain DBF20, stronger effect = lower value): 0.938
normalized growth (S. cerevisiae deletion strains, strain NNK1, stronger effect = lower value): 0.932
normalized growth (S. cerevisiae deletion strains, strain TSCII, stronger effect = lower value): 0.85 (active)

Reference: PubChem BioAssay AID1159580 (chemical genetic matrix, 2015)
